This experiment concerns CAOV3. As to the kind of experiment: Confirmatory qHTS for gynecologic anti-cancer compounds from libraries of approved drugs and bioactive compounds. Further: nearly all actives have a fitted effect of over 55% in size. The note with it: gynecologic cancer cell panel viability, ATPlite luminescence, 48 h; series mostly up to 57.6 µM. In a few lines:
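Cells (1,000/well) plated 16 h, then exposed 48 h at 37 °C to 11 concentrations (1:3) from 57.5 uM to 0.977 nM. Viability by ATPlite luminescence after 15 min; IC50 derived, with HEK 293T used for selectivity index.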

The text below walks through data of PubChem BioAssay AID1345085 (National Center for Advancing Translational Sciences (NCATS), 2018).

Structures are written as SMILES. Results filed as inconclusive are left out. Where a call stands in place of a potency, no number is given. Calls of active or inactive are those of the source. The call rests on the fitted dose curve; in most records, active means well fitted cell-killing curve with a large enough effect; inconclusive means small, poorly fitted or top-dose-only effect, or effect the other way; inactive means no such curve, though single readings can be large or run the other way.
Potency means the concentration at half of the fitted maximal effect.

Regarding `CCOc1ccccc1-n1c(C(C)N2CCN(C(=O)COc3ccc(Cl)cc3)CC2)nc2ccccc2c1=O` (centres undefined), the Potency result was “inactive”. The value for `CCNC(=O)C[C@@H]1N=C(c2ccc(Cl)cc2)c2cc(OC)ccc2-n2c(C)nnc21` was 1220 nM (active); that for `C[C@]12CC[C@H]3[C@@H](CCC4=CC(=O)CC[C@@H]43)[C@@H]1CC[C@@H]2OC(=O)CCc1ccccc1` was “inactive”.

As to `O=C(O)Cc1ccccc1`, the Potency result is “inactive”. In the case of `C=C(C)[C@H]1Cc2c(ccc3c2O[C@@H]2COc4cc(OC)c(OC)cc4[C@@H]2C3=O)O1` it was “inactive”; in that of `C[C@H]1CCC/C=C/C2C[C@H](O)C[C@H]2[C@H](O)/C=C/C(=O)O1` (some centres undefined), 306 nM (active). For `CCC(=O)O[C@H]1CC[C@H]2[C@@H]3CCC4=CC(=O)CC[C@]4(C)[C@H]3CC[C@]12C`, the Potency result is “inactive”.

As for `C/C=C(/C)C(=O)O[C@H]1C(C)=C2[C@H]([C@@H]1OC(=O)CCCCCCC)[C@@](C)(OC(C)=O)C[C@H](OC(=O)CCC)[C@@]1(O)[C@H]2OC(=O)[C@@]1(C)O`, the Potency was 9680 nM (active). In the case of `CCN1CCN(C(=O)Cc2ccc(Nc3ncc(F)c(Nc4ccc(C(=O)Nc5ccccc5Cl)cc4)n3)cc2)CC1` it was “inactive”.
